The text below walks through data of PubChem BioAssay AID504444 (National Center for Advancing Translational Sciences (NCATS), 2011).

About 7,500 (2.1%) of roughly 360,000 compounds were called active. Entries that show only a call come without a potency. Inconclusive results (about 20%) are left out. Calls come from the whole dose curve; as a rule, active = well fitted inhibition curve with a large enough effect; inconclusive = small, poorly fitted or top-dose-only effect, or effect the other way; inactive = flat fitted curve, though single readings scatter. Many of the other results were omitted from the sample, so actives are more common in it than they were.
Potency is the fitted concentration of half-maximal effect.

The nature of this experiment: Nrf2 qHTS screen for inhibitors. Note: nearly all actives have a fitted effect of over 60% in size. As to conditions: A549 ARE-Fluc reporter, luciferase luminescence, 18-24 h; series mostly up to 46 µM. Put shortly: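 Nrf2 activity is the BugLite luminescence, read 15 min after reagent at room temperature, following CellTiter-Fluor cytotoxicity readout (30 min, 37C). Compound titrations were applied for 18-24 h to 5000 A549 ARE_Fluc cells/well in 5% FBS OPTI-MEM.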
For orientation: qHTS replaces the single test concentration by a dilution series.
Take `CCOc1ccc(NC(=O)CSc2nnc3c(n2)[nH]c2ccc(S(=O)(=O)N4CCOCC4)cc23)cc1`: the Potency result is “inactive”.
For `CCOC(=O)C1=C(CN2CCCCCC2)NC(=O)NC1c1cccc([N+](=O)[O-])c1` (stereo not drawn), the Potency entry was “inactive”.
The same measure, in the same setting: next, `CC(=O)N1CCCc2cc(S(=O)(=O)N3CCCC(C(=O)N4CCN(c5cccc(Cl)c5)CC4)C3)ccc21` (stereo not drawn): 7.31 µM (active); `CCc1cc2c(-c3ccccc3)cc(=O)oc2c2c1OCN(Cc1ccc(C)cc1)C2`: “inactive”.
As to `Cc1ccc(C(=O)Nc2cc3c(cc2N2CCCC2)n(C)c(=O)c(=O)n3C)cc1`, the Potency entry was “inactive”.
With `Cc1cccc(N2CCN(C(=O)c3cccc(N4C(=O)C5C6C=CC(C6)C5C4=O)c3)CC2)c1C` (stereo not drawn), the Potency was 18.4 µM (active).
Take `COc1ccc(CN2CCN(C(=O)c3cc(C4CC4)nn3-c3ccccc3)CC2)cc1F`: the Potency result was “inactive”.
With `Cc1ccc(NC(=O)C2CCC(C(C)(C)C)CC2)cc1S(=O)(=O)N1CCOCC1` (stereo not drawn), the Potency was 20.6 µM (active).
Same read-out and setting: the entry for `CC(NS(=O)(=O)c1ccc(Cl)cc1)C(=O)Nc1ccc2c(c1)OCCO2` (stereo not drawn) is “inactive”.
Consider `Cc1cc(NC(=O)CSc2nnnn2-c2ccc(F)cc2)no1`, for which the Potency result was “inactive”.
As for `COc1cc(OC)c(C(=O)OCC(=O)N2CC(=O)Nc3ccccc32)cc1OC`, the Potency result is “inactive”.
With `S=C(NCC1CCCO1)N1CCN(c2ccc(Cl)c(Cl)c2)CC1` (stereo not drawn), the Potency was 14.6 µM (active).
Regarding `Nn1c(SCC(=O)NC2CCCc3ccccc32)nnc1C1CC1` (stereo not drawn), the Potency entry was “inactive”.
The same measure, in the same setting: next, `CCOc1ccc(CNC(=O)CCc2c(C)nn(-c3ccc(N4CCCCC4)nn3)c2C)cc1`: “inactive”.
For `Cc1ccccc1NC(=O)Cn1c(=O)n(CCc2ccccc2)c(=O)c2ccccc21`, the Potency entry is “inactive”.
Consider `CCN(Cc1ccccc1)C(=O)c1cn(-c2cccc(OC)c2)c(=O)c2ccccc12`, for which the Potency entry was “inactive”.
With `O=C(O)c1ccc(CSc2nc3cccnc3n2Cc2cccc(F)c2)cc1`, the Potency entry was “inactive”.
As to `CCOc1ccc(C(=O)c2cn(Cc3ccccc3OC)c3ccc(F)cc3c2=O)cc1`, the Potency entry is “inactive”.
For the molecule `c1ccc(Cn2nnc3c(N4CCCCC4)ncnc32)cc1`, the Potency result was “inactive”.
On to `Cc1cc(N)n(-c2ccc(S(=O)(=O)N3CCCC3)cc2[N+](=O)[O-])n1`, for which the Potency entry is “inactive”.
Turning to `CCOc1ccc(CCNC(=O)c2cc3c(=O)n(C)c4ccccc4c3n2C)cc1`, the Potency entry was “inactive”.
As to `CCOC(=O)C1=C(C)NC(=S)NC1c1cccs1` (stereo not drawn), the Potency entry is “inactive”.
With `CN[C@H](C(=O)NC[C@H]1O[C@@H](n2cnc3c(N)ncnc32)[C@H](O)[C@@H]1O)[C@@H](C)OCc1ccccc1`, the Potency result was “inactive”.
On the same count and under the same terms, the entry for `N#Cc1ccc(Oc2ccc(C(F)(F)F)cc2NC(=O)c2ccc(F)cc2)cc1` is “inactive”; for `CC[C@]1(C(=O)OC)[C@H]2C(=O)N(Cc3ccccc3)C(=O)[C@H]2[C@H]2CN=C(SCc3ccc(C#N)cc3)N21` it is “inactive”.
As to `Cc1ccccc1OCc1ccc(-c2nc(C#N)c(N3CCCCC3)o2)o1`, the Potency result is “inactive”.
Turning to `COc1ccccc1C(=O)Nc1ccc(OCc2nnc3c4ccccc4c(C)nn23)cc1`, the Potency was 9.2 µM (active).
Turning to `O=C1/C(=C\c2ccc(O)cc2)CCC1CNc1ccc(Cl)cc1` (stereo not drawn), the Potency result was “inactive”.
Same read-out and setting: the entry for `COc1ccc(NC(=O)CNC(=O)Cc2ccccc2)cc1OC` is “inactive”; for `CCn1c2ccccc2c2nnc(SCC(=O)O)nc21` it is “inactive”; for `COc1ccccc1C(=O)Nc1c(C(=O)Nc2ccc(C)cc2)oc2ccccc12` it is “inactive”.
As to `CCC(=O)N1CCc2cc(Br)cc(S(=O)(=O)CCC(=O)NCCc3ccc(OC)c(OC)c3)c21`, the activity change, negative = inhibition was 5.45% [at 9.27 µM] (inactive).
Regarding `CCC(=O)N1CCc2cc(Br)cc(S(=O)(=O)CCC(=O)N3CCN(c4ccc(F)cc4)CC3)c21`, the activity change, negative = inhibition was 3.12% [at 9.27 µM] (inactive).
With `CN(C)c1nc(N)nc(CSc2nnnn2-c2cccc3ccccc23)n1`, the Potency is 6.51 µM (active).
Regarding `NC(=O)c1ccc(NC(=O)COC(=O)c2c3c(nc4ccccc24)/C(=C\c2ccc4c(c2)OCO4)CCC3)cc1`, the Potency is 14.6 µM (active).
Turning to `Oc1ccc(Br)cc1C1C=C(c2ccc3c(c2)OCO3)NC(c2ccc(Cl)cc2)N1` (stereo not drawn), the Potency entry is “inactive”.
Regarding `COc1ccc(CCn2cc3c(c2-c2ccc(Br)cc2)c(=O)n(C)c(=O)n3C)cc1OC`, the Potency entry was “inactive”.
On to `CCN(CC)S(=O)(=O)c1ccc(N2CCOCC2)c(NC(=O)C(C)Oc2ccc(F)cc2)c1` (stereo not drawn), for which the Potency entry is “inactive”.
For the molecule `COc1ccc(C(=O)NC(=S)NNC(=O)c2c(-c3ccccc3)noc2C)cc1`, the Potency is 23.1 µM (active).
Regarding `O=C1c2ccccc2C(=O)C1c1ccccc1F`, the Potency entry is “inactive”.
As for `Cc1ccc(S(=O)(=O)N2CCC(C(=O)N3CCCCCCC3)CC2)cc1`, the Potency entry is “inactive”.
As to `CCOc1ccc2oc(=O)cc(CN3CCN(C(=O)c4ccc(F)cc4)CC3)c2c1`, the Potency entry was “inactive”.
With `Cc1cccc(C)c1NC(=O)COC(=O)c1c(C)nn(-c2ccccc2)c1C`, the Potency entry was “inactive”.
The same measure, in the same setting: the entry for `O=C(COC(=O)c1c2c(nc3ccccc13)/C(=C\c1cccs1)CCC2)Nc1ccccc1Cl` is “inactive”.
Regarding `N#CCCN(C(=O)COC(=O)c1ccc2c(c1)OCCO2)c1ccccc1`, the Potency result was “inactive”.
As to `COc1ccc(Cl)cc1-n1c(C)cc(C(=O)OCC(=O)N2CC(=O)Nc3ccccc32)c1C`, the Potency was 18.4 µM (active).
Take `COc1cc(C(=O)NC2CCN(C)CC2)ccc1Nc1ncc2c(n1)N(C1CCC(O)CC1)CCC(=O)N2C` (stereo not drawn): the Potency result is “inactive”.
Consider `CC(Sc1oc(-c2ccco2)nc1S(=O)(=O)c1ccc(Br)cc1)c1ccccc1` (stereo not drawn), for which the activity change, negative = inhibition was 8.26% [at 9.27 µM] (inactive).
